Hits are enriched below; roughly 5.7% of the tested compounds scored in any of these assays.
DAX1 inh-1: blocks DAX1 repression of SF-1 activated StAR promoter | HEK293T StAR-luciferase reporter, SF-1/DAX-1 repression relief | inhibition, % at 6.8 µM | 370,000 compounds, 1.1% hits | AID 652010;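 active = inhibition above the mean over all tested compounds plus 3 SD, cut at about 3.6% in these data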;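 also: 0% = DAX-1 cells with DMSO and 100% = cells lacking DAX-1 with DMSO; higher inhibition means more luminescence from relief of DAX-1 repression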
DAX1 inh-2: inhibits human nuclear receptor DAX1; HEK293 Gal4-DAX1 luciferase reporter, luminescence; P51843; 340,000 compounds, 0.99% hits; inhibition, % at 6.75 µM;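 active = inhibition above the mean over all tested compounds plus 3 SD, cut at about 4.2% in these data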;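 also: 0% = DAX1-transfected cells with DMSO and 100% = empty-vector control cells with DMSO; inhibition shows as a rise in luminescence from relieved DAX1 repression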
hcDAF-12 act: activators of H. contortus DAF-12 nuclear receptor; activation, % at 6.8 µM; AID 652067; HEK293 hcDAF-12 lit1-tk-luc reporter, luminescence; 0% DMSO, 100% Δ7-dafachronic acid; 370,000 compounds, 1.4% hits;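 active = activation above the mean of all tested compounds plus 3 SD, cut at about 5.5% in these data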;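 also: 100% = response to 3 µM Δ7-dafachronic acid high control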
ssDAF12 agonist: activates DAF-12 receptor from parasite S. stercoralis; HEK293 ssDAF-12/GRIP1 lit1-tk-luc reporter, luminescence; % of 3 µM dafachronic acid response; activation, % at 6.8 µM; 370,000 compounds, 1% hits;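 active = activation above the mean over all tested compounds plus 3 SD, cut at about 0.9% in these data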;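 also: 0% = DMSO-only wells and 100% = 3 µM delta7-dafachronic acid wells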
hgDAF12 agonist: hgDAF-12 agonism, primary luciferase screen. HEK293 GAL4-hgDAF12 UAS-luciferase reporter, agonist luminescence; normalized to butyrate control. activation, % at 6.8 µM. 370,000 compounds, 1.8% hits;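 active = activation above a cutoff set at the mean of all screened compounds plus 3 SD, cut at about 10% in these data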;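 also: 0% = DMSO wells and 100% = sodium butyrate wells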
AHR activator: human AHR activation; P35869; AID 2796; AHR-responsive luciferase reporter cells, luminescence; activation, % at 5 µM; 320,000 compounds, 2.5% hits; in the data active = activation above about 47%;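 also: 0% = vehicle wells and 100% = reference agonist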
* marks the source's active call; other numbers are inactive results; . = no result shown.

SMILES | DAX1 inh-1 | DAX1 inh-2 | hcDAF-12 act | ssDAF12 agonist | hgDAF12 agonist | AHR activator
C#CCn1cc(/C=N/Nc2nc3ccccc3[nH]2)c2ccccc21 | -4 | -4 | -4 | -1 | -10 | 127*
Cc1cccc(C(=O)Nc2ccc3c(c2)ncn3C)c1 | 3 | 0 | 3 | 0 | 11* | 12
O=C(CSc1ccccc1F)Nc1ccc(N2CCOCC2)cc1 | -3 | 1 | 1 | -1 | 12* | 2
O=C(O)CSCC(=O)N1N=C2/C(=C/c3ccccc3)CCCC2C1c1ccccc1 (stereo unspecified) | 0 | -1 | 2 | 0 | 1 | 49*
O=C(OCc1nc2ccccc2s1)c1ccccc1O | 4 | 0 | 3 | 0 | 6 | 7
COc1ccc(C(=O)OCC(=O)N(C)C2CCS(=O)(=O)C2)cc1S(=O)(=O)N(C)Cc1ccccc1 (stereo unspecified) | 2 | 0 | -1 | 0 | 1 | 1
O=C(O)c1ccc(N/N=C/c2ccnc3ccccc23)cc1 | 2 | 3 | 1 | -1 | 5 | 23
Cn1ccc2c(-c3ccc4c(c3)OCCO4)cc3c(c21)C1CCC3O1 (stereo unspecified) | 1 | . | 1 | -1 | 4 | .
O=C(CCCC(=O)c1ccc(F)cc1)c1ccc(F)cc1 | 2 | 4.8* | 2 | 1 | 8 | 0
COc1ccc(OC)c(NC(=O)CSc2ncnc3sc(C)cc23)c1 | 1 | 1 | -2 | -1 | 1 | .
CCc1nnc(NC(=O)C2=CCN(S(=O)(=O)c3ccc(F)cc3)CC2)s1 | 0 | -2 | -1 | -2 | -4 | 0
CS(=O)(=O)N(CC(=O)N1CCc2ccccc2C1)c1ccccc1F | 0 | . | 0 | -1 | 4 | 0
C=CCOC(=O)C1=C[C@@H](c2coc3ccccc3c2=O)C[C@@H](OCCCCO)O1 | 0 | 0 | -2 | -1 | -2 | -3
O=C(NCCCN1CCCC1=O)c1cc2nc(-c3ccco3)cc(C(F)(F)F)n2n1 | 0 | 0 | 1 | 1.0* | -3 | -3
COc1cc(/C=N/OCC(=O)NC2CCCCC2C)ccc1OCc1ccc(Cl)cc1 (stereo unspecified) | 4.2* | 3 | 2 | 0 | 11* | 7
CCNCCNC(=O)c1c(O)c2cccc3c2n(c1=O)CCC3 | 2 | 3 | 0 | -1 | -1 | 60*
On1c(-c2ccccc2)nc2ccc(Cl)cc21 | 3 | 1 | 3 | -1 | 12* | 4
N#CCC(=O)N/N=C\c1ccccc1OC/C=C/c1ccccc1 | 4.3* | 2 | 1 | 0 | 8 | -1
C=CCNC(=O)COc1ccccc1C#N | 1 | 0 | 1 | -2 | 6 | 1
CCCc1cc(C(=O)NC2CCCN(Cc3ccccc3F)C2)no1 (stereo unspecified) | 0 | 1 | -1 | -1 | 1 | -1
C[C@H](CO)N1C[C@H](C)[C@@H](CN(C)S(=O)(=O)c2ccccc2)Oc2ccc(NC(=O)NC3CCCCC3)cc2C1=O | 4.2* | -1 | 0 | 0 | 0 | -2
COc1cccc(-c2nc(CS(=O)(=O)CC(=O)Nc3ccc(C(C)=O)cc3)c(C)o2)c1 | 0 | 0 | -3 | -1 | -2 | 4
CCN(CC)CCn1c2c(c(SCC(=O)Nc3nc4ccc(C)cc4s3)nc1=O)CCC2 | 1 | 0 | -2 | -1 | 3 | 1
CCOC(=O)CNC(=O)c1ccc(C)cc1 | 0 | 2 | 1 | -1 | 2 | 0
CCOC(=O)c1cc(-c2ccc(OC(F)F)cc2)nc2c1c(=O)[nH]c(=O)n2C | 0 | 0 | -1 | -1 | -4 | 61*
SMILES | DAX1 inh-1 | DAX1 inh-2 | hcDAF-12 act | ssDAF12 agonist | hgDAF12 agonist | AHR activator
COc1ccc2sc(-c3ccccc3OC)c(C#CC(C)(C)O)c2c1 | 0 | 1 | 2 | -1 | 1 | 26
O=c1cc(-c2ccccc2)c2c([nH]1)CCCC2 | -1 | 0 | 5.7* | -1 | 1 | .
COc1ccc(NC(=S)NC(=O)Cc2ccccc2)c(OC)c1 | 0 | 0 | 1 | -1 | -1 | 48*
COc1cc(NC(=O)c2cccc(C)c2)c(OC)cc1NC(=O)CN1CCOCC1 | -1 | -1 | -3 | -2 | -2 | 20
Cc1ccc(S(=O)(=O)CC(=O)N(CCCN2CCOCC2)c2nc3c(F)cccc3s2)cc1 | 4.1* | 2 | 0 | 0 | 4 | 4
C[C@H]1NC(=O)[C@@]2(C)[C@H](c3ccccc3)[C@H]3COc4ccccc4[C@@H]3N2C1=O | 0 | 2 | -1 | -2 | -1 | 1
CCOc1ccc(C2N(c3ccc(OC)cc3)C(=O)C3CCCN32)cc1OC (stereo unspecified) | 0 | 4.8* | -1 | -2 | 1 | -1
